# Experimental data as given in ChEMBL document CHEMBL3988442, “University of Dundee, Small-Polar-MMV Screening Library” (2021).
# For some assays here: Results with a measured potency or affinity are listed apart.
# Assays:
# Set-up in all cases: scale not given: direction of the effect not stated beside the values
# [1] = target: Protein translocase subunit SecA (Escherichia coli (strain K12)) (UniProt P10408); assay: Assay to Identify E. coli SecA ATPase Inhibitors; type: functional; details: 30 µM
# Sequence of Protein translocase subunit SecA (Escherichia coli (strain K12)) (P10408 whole entry): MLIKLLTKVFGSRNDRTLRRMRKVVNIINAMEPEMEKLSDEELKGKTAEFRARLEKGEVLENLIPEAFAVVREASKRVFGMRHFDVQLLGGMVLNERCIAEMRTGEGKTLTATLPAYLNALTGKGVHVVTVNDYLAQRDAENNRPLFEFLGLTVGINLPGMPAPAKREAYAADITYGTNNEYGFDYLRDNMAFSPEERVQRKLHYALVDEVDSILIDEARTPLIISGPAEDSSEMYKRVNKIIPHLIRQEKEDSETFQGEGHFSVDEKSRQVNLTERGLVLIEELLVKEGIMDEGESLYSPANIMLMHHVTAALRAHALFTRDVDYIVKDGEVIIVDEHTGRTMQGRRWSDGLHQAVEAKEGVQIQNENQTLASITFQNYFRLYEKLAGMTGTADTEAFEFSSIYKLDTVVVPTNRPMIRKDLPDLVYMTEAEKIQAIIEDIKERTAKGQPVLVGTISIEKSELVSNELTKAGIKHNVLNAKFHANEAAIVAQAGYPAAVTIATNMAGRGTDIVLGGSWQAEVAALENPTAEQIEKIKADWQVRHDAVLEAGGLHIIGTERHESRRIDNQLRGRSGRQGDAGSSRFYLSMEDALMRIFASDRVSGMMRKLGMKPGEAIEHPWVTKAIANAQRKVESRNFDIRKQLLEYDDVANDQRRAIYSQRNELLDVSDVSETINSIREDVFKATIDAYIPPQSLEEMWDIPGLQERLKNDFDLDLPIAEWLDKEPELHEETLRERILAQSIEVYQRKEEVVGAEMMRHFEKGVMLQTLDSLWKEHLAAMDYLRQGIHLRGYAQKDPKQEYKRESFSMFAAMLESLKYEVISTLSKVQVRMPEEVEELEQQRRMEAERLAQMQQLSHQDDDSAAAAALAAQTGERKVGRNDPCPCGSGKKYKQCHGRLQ
# [2] = target: T1, Ubiquitin-activating enzyme e1, putative (Leishmania donovani (strain BPK282A1)) (UniProt E9BSI1); assay: Leishmania donovani Ubiquitin Activating Enzyme (LdE1); type: functional; details: 30 µM
# T1 sequence (whole entry): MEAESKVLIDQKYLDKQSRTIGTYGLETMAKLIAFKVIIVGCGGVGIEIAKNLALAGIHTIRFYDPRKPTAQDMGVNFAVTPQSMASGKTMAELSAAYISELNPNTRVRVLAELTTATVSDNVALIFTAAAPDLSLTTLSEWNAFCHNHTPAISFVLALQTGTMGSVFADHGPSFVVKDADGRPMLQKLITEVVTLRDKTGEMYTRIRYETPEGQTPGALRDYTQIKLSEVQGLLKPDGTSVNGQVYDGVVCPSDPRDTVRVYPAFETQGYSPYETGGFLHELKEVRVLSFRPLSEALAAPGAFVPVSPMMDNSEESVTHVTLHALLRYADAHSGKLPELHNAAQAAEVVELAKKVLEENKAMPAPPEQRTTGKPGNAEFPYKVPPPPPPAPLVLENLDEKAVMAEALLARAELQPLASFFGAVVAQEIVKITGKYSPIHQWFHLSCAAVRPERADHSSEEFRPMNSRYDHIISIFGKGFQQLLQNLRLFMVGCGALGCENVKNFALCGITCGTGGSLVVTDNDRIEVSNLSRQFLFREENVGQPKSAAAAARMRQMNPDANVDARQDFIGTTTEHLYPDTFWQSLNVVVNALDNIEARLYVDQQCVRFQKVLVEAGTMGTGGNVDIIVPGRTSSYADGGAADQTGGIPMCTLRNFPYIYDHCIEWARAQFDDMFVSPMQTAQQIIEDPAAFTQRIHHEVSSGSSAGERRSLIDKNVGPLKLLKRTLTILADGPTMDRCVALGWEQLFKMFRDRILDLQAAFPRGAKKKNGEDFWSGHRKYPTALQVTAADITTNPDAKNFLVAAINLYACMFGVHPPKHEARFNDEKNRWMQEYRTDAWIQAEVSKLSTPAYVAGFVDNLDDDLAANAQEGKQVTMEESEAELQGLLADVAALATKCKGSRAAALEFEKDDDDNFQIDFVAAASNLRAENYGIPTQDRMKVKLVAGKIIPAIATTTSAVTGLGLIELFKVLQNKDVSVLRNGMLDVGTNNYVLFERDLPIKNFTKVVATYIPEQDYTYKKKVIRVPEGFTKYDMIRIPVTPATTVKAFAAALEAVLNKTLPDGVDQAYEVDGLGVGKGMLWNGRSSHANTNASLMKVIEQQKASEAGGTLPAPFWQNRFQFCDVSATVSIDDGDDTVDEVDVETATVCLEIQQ
# [3] = target: AMP-activated protein kinase, AMPK (Homo sapiens) (UniProt P54646+O43741+P54619+Q9UGJ0+Q9Y478+Q13131+Q9UGI9); assay: AMP-dependent Kinase enzyme assay. An in vitro enzyme assay that detects ADP turnover that is directly proportional to AMPK activity. This uses naive AMPK that is activated during the assay with MK-8722; type: functional; details: 30 µM
# [4] = target: Sialic acid-binding Ig-like lectin 9 (Homo sapiens) (UniProt Q9Y336); assay: Hs-Siglec9 ALPHAscreen SOP 20170721; details: 10 µM
# Sequence of Sialic acid-binding Ig-like lectin 9 (Homo sapiens) (Q9Y336 whole entry): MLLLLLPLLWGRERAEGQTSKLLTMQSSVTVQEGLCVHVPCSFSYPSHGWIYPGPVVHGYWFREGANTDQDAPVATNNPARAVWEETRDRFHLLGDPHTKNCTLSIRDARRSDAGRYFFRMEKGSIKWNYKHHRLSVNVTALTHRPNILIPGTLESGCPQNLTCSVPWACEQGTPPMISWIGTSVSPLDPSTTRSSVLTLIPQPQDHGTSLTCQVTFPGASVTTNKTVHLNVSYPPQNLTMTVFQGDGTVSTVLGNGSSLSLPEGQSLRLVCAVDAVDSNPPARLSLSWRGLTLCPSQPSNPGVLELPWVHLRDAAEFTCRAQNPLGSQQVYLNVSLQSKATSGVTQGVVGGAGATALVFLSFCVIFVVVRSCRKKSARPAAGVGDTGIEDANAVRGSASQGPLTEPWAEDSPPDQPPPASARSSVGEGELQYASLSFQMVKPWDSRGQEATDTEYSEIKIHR
# Trypanosoma cruzi = assay: Trypanosoma cruzi phosphomannomutase and mannose-1-phosphate guanylyltransferase assay; type: functional; details: 10 µM
# [5] = target: T2, Arginase-2, mitochondrial (Homo sapiens) (UniProt P78540); assay: in vitro enzyme assay to detect the production of urea directly proportional to the activity of Arginase II; type: functional; details: 33.3 µM; note: in the data most compounds retested in dose-response had high values
# T2 sequence (whole entry): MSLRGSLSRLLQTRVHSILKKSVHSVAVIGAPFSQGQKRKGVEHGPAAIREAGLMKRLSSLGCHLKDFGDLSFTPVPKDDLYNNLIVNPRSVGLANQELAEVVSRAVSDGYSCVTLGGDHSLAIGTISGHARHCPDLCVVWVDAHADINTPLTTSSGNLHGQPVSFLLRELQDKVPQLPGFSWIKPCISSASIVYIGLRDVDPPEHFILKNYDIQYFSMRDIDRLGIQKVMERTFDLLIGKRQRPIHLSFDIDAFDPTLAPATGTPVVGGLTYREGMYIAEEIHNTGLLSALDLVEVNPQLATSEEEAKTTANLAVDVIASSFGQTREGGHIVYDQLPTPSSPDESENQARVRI
# [6] = target: T3, Proteasome subunit beta (Trypanosoma cruzi) (UniProt O96673); assay: Trypanosoma cruzi proteasome chymotrypsin-like activity (TcProtChymo) assay.; note: in the data most compounds retested in dose-response had high values; type: functional; details: 9.37 µM
# T3 sequence (whole entry): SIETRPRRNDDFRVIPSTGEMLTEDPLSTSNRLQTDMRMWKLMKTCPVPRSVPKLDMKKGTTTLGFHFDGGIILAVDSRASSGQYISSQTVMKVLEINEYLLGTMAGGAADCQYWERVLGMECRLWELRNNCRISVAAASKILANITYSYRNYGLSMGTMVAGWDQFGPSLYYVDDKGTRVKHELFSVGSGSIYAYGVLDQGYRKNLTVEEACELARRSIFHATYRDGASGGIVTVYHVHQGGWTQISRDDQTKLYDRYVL
# Homo sapiens = species: Homo sapiens; assay: To identify inhibition of the IFN signalling (Jak-Stat) pathway via expression of an eGFP reporter gene under the control of an IFN-stimulated response element (ISRE) containing MxA promoter.; type: functional; details: 30 µM
# [7] = target: T4, Tyrosyl-tRNA synthetase, putative (Trypanosoma cruzi (strain CL Brener)) (UniProt Q4DSP6); assay: Trypanosoma cruzi tyrosyl tRNA synthetase (TcYRS) _High Tyrosine SOP; type: functional; details: 30 µM; note: in the data most compounds retested in dose-response had high values
# T4 sequence (whole entry): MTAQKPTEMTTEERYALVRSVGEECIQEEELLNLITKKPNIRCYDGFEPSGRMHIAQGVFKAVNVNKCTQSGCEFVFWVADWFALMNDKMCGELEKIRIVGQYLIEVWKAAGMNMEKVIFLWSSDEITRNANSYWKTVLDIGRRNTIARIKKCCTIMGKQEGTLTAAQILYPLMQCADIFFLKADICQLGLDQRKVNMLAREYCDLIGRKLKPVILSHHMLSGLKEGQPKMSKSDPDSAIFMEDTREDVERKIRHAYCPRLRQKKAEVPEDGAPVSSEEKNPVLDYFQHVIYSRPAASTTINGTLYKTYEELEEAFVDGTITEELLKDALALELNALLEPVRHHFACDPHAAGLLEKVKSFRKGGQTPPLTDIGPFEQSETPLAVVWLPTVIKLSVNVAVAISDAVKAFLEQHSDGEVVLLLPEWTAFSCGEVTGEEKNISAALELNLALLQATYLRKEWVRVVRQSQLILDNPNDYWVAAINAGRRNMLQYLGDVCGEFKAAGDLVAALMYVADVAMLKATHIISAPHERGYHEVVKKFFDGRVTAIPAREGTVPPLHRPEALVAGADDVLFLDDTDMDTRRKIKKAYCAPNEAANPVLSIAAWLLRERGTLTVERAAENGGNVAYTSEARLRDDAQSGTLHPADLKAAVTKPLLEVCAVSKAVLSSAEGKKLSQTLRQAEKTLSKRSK
# [8] = target: T4, Tyrosyl-tRNA synthetase, putative (Trypanosoma cruzi (strain CL Brener)); assay: Trypanosoma cruzi tyrosyl tRNA synthetase (TcYRS) SOP; type: functional; details: 30 µM
# [9] = target: Chromo domain-containing protein 1 (Saccharomyces cerevisiae (strain ATCC 204508 / S288c) (Baker's yeast)) (UniProt P32657); assay: ScCHD-1 Enzyme Inhibition Assay; type: functional; details: 30 µM; note: in the data most compounds retested in dose-response had high values
# Sequence of Chromo domain-containing protein 1 (Saccharomyces cerevisiae (strain ATCC 204508 / S288c) (Baker's yeast)) (P32657 whole entry, the tested form may be a part): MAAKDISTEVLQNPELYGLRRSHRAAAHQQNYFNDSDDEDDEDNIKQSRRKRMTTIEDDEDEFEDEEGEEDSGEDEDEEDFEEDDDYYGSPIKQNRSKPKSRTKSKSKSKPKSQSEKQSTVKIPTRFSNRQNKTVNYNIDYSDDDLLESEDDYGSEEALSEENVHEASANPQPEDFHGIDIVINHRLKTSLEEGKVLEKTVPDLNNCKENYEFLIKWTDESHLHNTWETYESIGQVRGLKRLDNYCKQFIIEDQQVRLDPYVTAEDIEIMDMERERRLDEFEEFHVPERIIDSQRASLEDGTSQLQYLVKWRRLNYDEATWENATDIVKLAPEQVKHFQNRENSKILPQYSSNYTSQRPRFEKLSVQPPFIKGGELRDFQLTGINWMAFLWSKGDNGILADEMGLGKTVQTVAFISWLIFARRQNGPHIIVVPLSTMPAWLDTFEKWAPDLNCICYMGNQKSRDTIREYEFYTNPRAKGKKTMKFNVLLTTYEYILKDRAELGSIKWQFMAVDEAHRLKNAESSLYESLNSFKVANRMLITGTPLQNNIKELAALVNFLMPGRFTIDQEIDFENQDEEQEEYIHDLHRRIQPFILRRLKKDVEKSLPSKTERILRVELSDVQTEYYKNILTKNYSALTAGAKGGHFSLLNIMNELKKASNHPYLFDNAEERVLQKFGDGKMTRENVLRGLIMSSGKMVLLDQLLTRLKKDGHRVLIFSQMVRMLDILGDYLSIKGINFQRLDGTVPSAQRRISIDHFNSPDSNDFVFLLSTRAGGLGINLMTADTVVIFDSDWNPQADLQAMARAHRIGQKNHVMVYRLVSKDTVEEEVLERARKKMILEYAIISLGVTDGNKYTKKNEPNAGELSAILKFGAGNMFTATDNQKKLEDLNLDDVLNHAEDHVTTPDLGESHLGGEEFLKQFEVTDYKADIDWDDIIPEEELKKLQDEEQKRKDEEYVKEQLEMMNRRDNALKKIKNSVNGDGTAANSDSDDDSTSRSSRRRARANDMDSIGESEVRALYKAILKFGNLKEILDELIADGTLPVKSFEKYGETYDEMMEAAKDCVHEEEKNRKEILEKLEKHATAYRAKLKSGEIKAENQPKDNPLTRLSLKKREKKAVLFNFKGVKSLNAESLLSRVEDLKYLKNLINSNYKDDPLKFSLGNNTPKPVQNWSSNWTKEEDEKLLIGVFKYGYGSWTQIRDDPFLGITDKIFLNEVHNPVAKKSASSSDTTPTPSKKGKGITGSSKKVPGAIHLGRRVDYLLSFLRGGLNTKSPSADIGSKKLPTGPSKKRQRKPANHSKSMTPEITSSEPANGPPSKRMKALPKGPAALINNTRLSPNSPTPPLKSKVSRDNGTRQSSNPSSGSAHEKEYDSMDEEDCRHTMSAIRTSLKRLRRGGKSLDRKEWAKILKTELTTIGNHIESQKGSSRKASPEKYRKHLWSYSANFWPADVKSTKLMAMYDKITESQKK
SMILES,Percent Effect [1],Percent Effect [2],Percent Effect [3],Percent Effect [4],Percent Effect (Trypanosoma cruzi),Percent Effect [5],Percent Effect [6],Percent Effect (Homo sapiens),Percent Effect [7],Percent Effect [8],Percent Effect [9]
O=C(CCCn1cncn1)NC1(c2ccccc2)CCC1,-7.52%,7.79%,1.86%,8.16%,-6%,-11%,13.6%,15.5%,3.23%,11.1%,-1%
CS(=O)(=O)c1ccc(OCCNCc2ccc(F)cc2F)cc1,-5.74%,8.22%,1.54%,2.33%,4.37%,-7.19%,9.85%,6.01%,8.33%,13.6%,-1.49%
Cc1nc(N2CCOCC2)nc2c1CCN(Cc1cccnc1)CC2,-2.77%,0%,0.954%,7.94%,-3.28%,-56.8%,3.08%,-25.6%,7.29%,-2.5%,-17.8%
COCCC(=O)N1CCC2(COCc3cnc(N4CCOCC4)nc32)C1 (stereo unspecified),-4.87%,10.7%,18.4%,-1.98%,-5.51%,2.1%,8.02%,11.9%,0%,6.41%,-0.906%
CCCNC(=O)CN1CCC(C(=O)Nc2cnn(CC)c2)CC1,-4.73%,18.4%,-9.54%,-8.7%,-5.13%,3.24%,3.98%,7.34%,6.4%,18.5%,-3.68%
CCOC(=O)C1CCN(Cc2csc(C(C)(C)C)n2)CC1,1.04%,0%,2.22%,11%,-3.12%,9.89%,-5.98%,4.26%,4.43%,-3.8%,-1.95%
CC(C)CN1CCC(C(=O)Nc2cc(C(F)(F)F)c[nH]c2=O)CC1,-7.9%,10.4%,4.55%,14.9%,6.37%,-2.13%,1.18%,-6.76%,5.83%,21.9%,-10.2%
Cc1c(C2CCCN(C(=O)Cc3ccccn3)C2)n2c(nc1=O)CCC2 (stereo unspecified),-4%,12.2%,4.92%,-3.29%,-5.53%,0.696%,15.3%,14.5%,6.45%,6.49%,-11.6%
NC(=O)C1CN(C(=O)Nc2ccccc2N2CCCCCC2)CCO1 (stereo unspecified),-6.93%,-48.6%,-3.8%,9.74%,6.96%,-3.88%,4.31%,11.3%,1.98%,15.8%,-1.09%
Cc1ccc(C(=O)N2CCO[C@H]3[C@@H](OCc4ccccn4)CC[C@@H]32)o1,-2.21%,10.4%,-8.74%,3.45%,-4.44%,11%,12.7%,11.5%,-1.06%,-8.97%,-6.69%
Cc1noc(C)c1C(=O)NCC(O)c1ccc(F)cc1F (stereo unspecified),-3.08%,0%,-4.32%,-2.42%,-3.06%,1.66%,3.05%,10.6%,-3.96%,-6.1%,10.4%
CN(C)Cc1nn(C)c2c1CCN(S(=O)(=O)c1cccs1)C2,-0.0797%,13%,2.64%,-2.7%,1.48%,3.23%,5.57%,14.8%,8.47%,8.97%,-7.57%
CN(Cc1cccc(O)c1)CC1CCCN(CCc2ccc(Cl)cc2)C1 (stereo unspecified),-6.32%,-13.5%,1.05%,9.76%,2.64%,4.22%,-2.32%,27.2%,4.3%,11.1%,-0.68%
CN(C)C(=O)N1CCOCC2(CCN(c3ncccn3)C2)C1 (stereo unspecified),-4.78%,8.11%,-5.27%,28.6%,6.35%,-1.24%,5.75%,-36.2%,6.45%,11.1%,-5.72%
Cc1ccc(-c2nc(CNCCn3cccn3)cs2)o1,1.6%,-429%,4.22%,-1.49%,1.13%,4.6%,8.19%,10.3%,11.3%,4.88%,1.79%
C[C@H]1C[C@@H]2CCN(C(=O)c3cccn3C)C[C@H]2O1,-0.284%,10.8%,2.27%,-5.58%,-8.89%,6.69%,17.5%,3.63%,-1.08%,5.13%,-0.358%
